“And” between values parts separate entries of the source, which are not always exact repeats. Equal values may be shown once. Screen size: about 360,000 compounds; about 1,500 (0.42%) were called active. This is one part of a sample in which actives are shown more often than they occur. A number with no mark means an inactive call. Cut-off read from the data, not from the text of the source: active = inhibition above about 13% (passing the limit was not always enough); inactive = the rest.
molecular target: Lon protease (Escherichia coli (strain K12)) (UniProt P0A9M0); assay: inhibitors of E. coli Lon protease, primary screen, biochemical, fluorescence polarization (AID 602123);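 note: 0% = enzyme with probe and DMSO and 100% = no enzyme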; conditions: purified E. coli Lon protease, at 7.94 µM, hits give high values
Sequence (P0A9M0 whole entry, looked up): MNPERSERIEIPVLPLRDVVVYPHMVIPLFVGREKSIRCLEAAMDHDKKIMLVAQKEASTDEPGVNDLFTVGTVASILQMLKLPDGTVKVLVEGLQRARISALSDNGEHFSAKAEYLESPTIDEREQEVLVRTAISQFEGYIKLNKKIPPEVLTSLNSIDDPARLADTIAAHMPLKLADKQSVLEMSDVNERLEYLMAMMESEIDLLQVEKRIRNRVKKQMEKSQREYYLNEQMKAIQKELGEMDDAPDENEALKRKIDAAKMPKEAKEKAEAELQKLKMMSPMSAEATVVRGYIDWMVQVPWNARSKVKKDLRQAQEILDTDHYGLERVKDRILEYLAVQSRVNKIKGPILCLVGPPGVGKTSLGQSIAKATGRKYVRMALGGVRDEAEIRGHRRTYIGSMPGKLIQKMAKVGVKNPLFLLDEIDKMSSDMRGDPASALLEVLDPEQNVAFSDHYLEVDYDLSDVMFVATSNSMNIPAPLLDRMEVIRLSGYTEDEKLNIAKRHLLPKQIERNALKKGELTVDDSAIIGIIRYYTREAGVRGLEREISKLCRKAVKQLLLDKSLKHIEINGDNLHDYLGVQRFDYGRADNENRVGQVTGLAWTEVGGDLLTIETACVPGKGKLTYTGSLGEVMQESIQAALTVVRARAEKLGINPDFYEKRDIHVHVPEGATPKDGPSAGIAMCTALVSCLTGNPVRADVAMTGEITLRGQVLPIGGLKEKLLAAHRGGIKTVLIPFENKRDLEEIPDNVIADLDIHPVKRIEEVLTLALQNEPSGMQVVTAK

Compound	inhibition
COc1cccc2c1C(=O)c1c(O)c3c(c(O)c1C2=O)CC(O)(C(C)=NNC(=O)c1ccc(Cl)c(Cl)c1)CC3OC1CC(N)C(O)C(C)O1 (centres undefined)	636% [above what the read-out allows, likely interference] (active)
Cc1cccc(N(Cc2ccccc2)C(=O)c2ccccc2F)c1	0.91%
CCn1cc(C(=O)NCCCN2CCCCCC2)c(=O)c2cc(S(=O)(=O)N3CCc4ccccc4C3)ccc21	1.65%
Cc1cc(OCC(=O)N(C)c2c(N)n(Cc3ccccc3)c(=O)[nH]c2=O)c(C(C)C)cc1Cl	-1.64%
CCn1cc(/C=C(\NC(=O)c2ccc(C)cc2)C(=O)NCCN2CCOCC2)c2ccccc21	-56.3%
COC(=O)c1sccc1-n1cccc1C(=O)C(=O)N1CCCCC1	-3.71%
COCCCn1c(C(=O)NC2CCCCC2)cc2c(=O)n3cccc(C)c3nc21	-13.7%
Cc1ccc(S(=O)(=O)CCC(=O)OCc2ccccc2)cc1	15.9% (active)
Nc1ccccc1/C=N\N=C/c1ccccc1N	25.9% (active)
CCN1CC=C2C(C#N)=C(N)C(C#N)(C#N)[C@H](c3ccoc3)[C@H]2C1	120% (active)
O=C(C1CC1)N1N=C(c2ccc(Br)cc2)CC1(O)C(F)(F)F (centres undefined)	-8.02%
COc1ccc(S(=O)(=O)N2CCOCC2)cc1NC(=O)CSc1cc(C)ccc1C	-9.45%
CCOC(=O)N1CCN(C(=O)c2cn(C)c3ccc(S(=O)(=O)N(CC)CC)cc3c2=O)CC1	1.34%
O=C1NC[C@@H](CCCCN2CCN(CCc3ccc(O)cc3)C(=O)C2=O)N(CC2CCCCC2)C1=O	-2.96%
CC(=O)c1cccc(OCC(=O)OCC(=O)Nc2cc(S(=O)(=O)N3CCCCC3)ccc2C)c1	7.88%
CC(C)NC(=O)Nc1cccc2c1O[C@@H](CN(C)S(=O)(=O)c1ccc(F)cc1)[C@@H](C)CN([C@H](C)CO)C2=O	-17.1%
CCOC(=O)NC(=O)C(=CNc1cccc(OC)c1)C(=O)NC(=O)OCC	-2.26%
NC(=O)c1nnsc1-c1ccc(-c2snnc2C(N)=O)cc1	1.17%
COC(=O)C1=C(C(=O)c2ccc(C)cc2)C(c2ccccc2)n2nnnc2N1 (centres undefined)	-7.42%
Cc1nc(N)sc1-c1ccccc1	-2.59%
CC(C)CCN(C(=O)c1csnn1)C(C(=O)NC1CCCC1)c1ccccc1 (centres undefined)	5.69%
COc1cc(Cl)c(C)cc1NC(=O)CSc1nnc(-c2ccco2)n1CC(C)C	-5.33%
COc1cccc(CNC(=O)CCC2CCCN(C(=O)c3ccc(F)c(Cl)c3)C2)c1 (centres undefined)	-13.9%

Compound	inhibition
CN(C(=O)COC(=O)Cn1cnc2c1c(=O)n(C)c(=O)n2C)C1(C#N)CCCCC1	-2.86%
Cc1ccc2cccc(S(=O)(=O)N3CCN(c4ccccc4F)CC3)c2n1	1.99%
O=C(O)Cc1ccc(NC(=O)C2CCCCC2C(=O)O)cc1 (centres undefined)	-2.29%
C/C(=N\NC(=O)c1ccc(C)cc1)C1C(=O)c2ccccc2C1=O	3.32%
CCN(CC)C(=O)CSc1nnc(-c2cnccn2)n1-c1ccc(C)cc1	-8.84%
CCOC(=O)c1cccc(NC(=O)C2CCCN(S(=O)(=O)c3cnc[nH]3)C2)c1 (centres undefined)	-1.61%
CC(=O)N1CC(C)c2scc(C)[n+]2-c2ccccc21 (centres undefined)	20.3%
Cc1ccc(-n2c(=O)c(C#N)cc3c(=O)n4ccccc4nc32)cc1C	-8.16%
COc1c(C(=O)N2CCCC2)ccc2ccccc12	-2.3%
Cc1cc2c(cc1C)[n+](C)cn2CC(O)COCC1CC=CCC1 (centres undefined)	4.81%
CN(Cc1cn(Cc2ccc(C(F)(F)F)cc2)nn1)C1CN(Cc2cn(Cc3ccc(C(F)(F)F)cc3)nn2)S(=O)(=O)C1 (centres undefined)	4.67%
COCCN(C(=O)c1ccccc1F)c1c(N)n(Cc2ccccc2)c(=O)[nH]c1=O	2.64%
COc1ccc(SCCN2CCN(CC(C)C)CCC2=O)cc1	8.99%
O=C(NCc1ccco1)c1cnn2c(C(F)(F)F)cc(-c3ccco3)nc12	-0.62%
CCN1C(=O)[C@H]2[C@@H](c3ccc(-c4ccc(F)cc4)cc3)N[C@@](Cc3ccccc3)(C(=O)OC)[C@H]2C1=O	-0.32%
COc1ccc(NC(=O)CSc2nnc(Cc3ccccc3)c(=O)n2N)cc1	1.33%
O=C(COC(=O)c1cccc(Br)c1)Nc1cccc2c1C(=O)c1ccccc1C2=O	-3.73%
N#Cc1ccccc1Sc1ccccc1C(=O)OCC(=O)NC1CCCCC1	-2.35%
Cc1ccn(C(CC(=O)c2ccc(Br)cc2)C(=O)O)n1 (centres undefined)	5.2%
Cc1cccc(-c2nnc(SCC(=O)O)n2Cc2ccccc2)c1	-7.43%
O=C(CCCn1c(=O)c2sccc2n(CC(=O)NCC2CCCO2)c1=O)NCc1ccco1 (centres undefined)	-1.12%
Cc1nc2nc3c(cn2n1)C(=O)CC(c1ccccc1)C3 (centres undefined)	6.37%
C/C(=N/NC(=O)CSc1ccccn1)c1ccc([N+](=O)[O-])cc1	-0.59%

Compound	inhibition
COc1ccc(C(=O)NCc2nnc(SCC(=O)NC3=NCCS3)n2C)cc1	1.04%
COCCn1c(N)c(N(Cc2ccccc2)C(=O)C2CCCCC2)c(=O)[nH]c1=O	-5.01%
CN(C)c1ccc(C2N(C)C(=O)c3ccccc3N2C)cc1 (centres undefined)	-1.4%
CC(C)Oc1ccc(/C=N/NC(=O)c2nnn(-c3nonc3N)c2CN(C)C2CCCCC2)cc1	1.38%
Cc1coc2c(O)cc3c(c12)OC1(N2CCCCC2)C(=O)NCCCC31 (centres undefined)	29.9% (active)
CC(=O)NC(=S)Nc1ccc(NC(=S)NC(=O)c2ccc([N+](=O)[O-])cc2)cc1	21.3% (active)
O=C(CCS(=O)(=O)c1ccccc1)NC1CCCC1	0.44%
CC(C)N1CCC(=NNc2ccc([N+](=O)[O-])cc2S(=O)(=O)N2CCOCC2)CC1	1.91%
CCOC(=O)N1CCC(NC(=O)CCc2cn(C)c3ccccc23)CC1	-2.75%
CCOC(=O)[C@]12CCCC=C1N(Cc1ccc3c(c1)OCO3)C(=O)[C@H](CC(=O)NCc1cccs1)C2	5.92%
COCCNC(=O)Nc1ccc2nc(-c3ccco3)c(-c3ccco3)nc2c1	25.9% (active)
CCN1CCN(C2CCCCC2NS(=O)(=O)c2ccc(Cl)cc2)CC1 (centres undefined)	-11.9%
CCn1c(CSc2nncn2-c2ccc(OC)cc2)nc2cc(S(=O)(=O)N(C)C)ccc21	3.36%
COc1cc([C@H](Cc2ccccc2)NC(C)=O)oc(=O)c1	17.6% (active)
CNS(=O)(=O)c1ccc2c(c1)[nH]c(=S)n2C	62.6% (active)
COc1ccc(CNCCCO)cc1OC	8.73%
CC1(C)NC(=O)N(CC(=O)Nc2ccc(-c3ccccc3)cc2)C1=O	-5.51%
Cc1ccc(S(=O)(=O)N2CCC(C(=O)OCC(=O)N(C)c3ccccc3)CC2)cc1C	-4.62%
CCN(CC(=O)NCc1ccc(Cl)cc1)C(=O)CSc1ccccc1	-3.84%
CCN1C(=O)[C@H]2[C@@H](c3ccc(-c4ccc(OC)cc4)cc3)N[C@@](Cc3ccccc3)(C(=O)OC)[C@H]2C1=O	-4.73%
CSc1ccccc1NC(=O)Cc1ccc(Br)cc1	3.49%
O=C(CNCCO)NC12CC3CC(CC(C3)C1)C2	1.03%
O=C(COC(=O)c1ccc2c(c1)OCCO2)NCc1ccccc1Cl	6.26%

Compound	inhibition
COc1cc(NC(=O)COC(=O)c2cnc(C)cn2)c(C)cc1[N+](=O)[O-]	-4.63%
OCCC1CN(Cc2cccc(O)c2)CCN1CCc1ccccc1 (centres undefined)	-2.49%
c1ccc(C(=NNc2nc3ccccc3s2)c2ccccn2)cc1	131% (active)
CC(C)(C(=O)N1CCC1(C)C(=O)NS(=O)(=O)c1ccc(Br)cc1)c1ccccc1 (centres undefined)	-2.78%
CCc1cc2c(=O)c(-c3ccon3)c(N)oc2cc1OC	-12.2%
CCN1CCN(C(=O)CN(C)S(=O)(=O)c2ccc3ccccc3c2)CC1	-4.47%
C[C@]12C=CC(=O)C=C1CC[C@@H]1[C@@H]2C(=O)C[C@@]2(C)[C@H]1CC[C@]2(O)C(=O)CO	-2.3% and 1.49%
COc1ccc2[nH]c(C)c(CCN(Cc3cccs3)C(=S)Nc3ccccc3OC)c2c1	18.1% (active)
CC1(C)CC(N2CCN(C(c3ccccc3)c3ccccc3)CC2)=CC(=[N+]2CCCCC2)C1	-3.99%
O=C(Nc1cccc2ccccc12)c1[nH]c(-c2ccccc2)c2c1C(=O)N(C1CC1)C2=O	-8.53%
COc1ccc(-c2cc(NC(C)=O)c3ncc(-c4cc(OC)c(OC)c(OC)c4)n3c2)cn1	2.07%
O=S(=O)([N-]c1nc2ccccc2nc1-[n+]1ccc(Cc2ccccc2)cc1)c1ccc(Br)s1	51.7% (active)
Cc1[nH]c2ccccc2c1CCN(Cc1cccs1)C(=S)NC(C)(C)C	-6.78%
COc1ccc(CC(=O)N2N=C(C)CC2(O)C(F)(F)F)cc1 (centres undefined)	-7.36%
NC(=O)c1ccc(NC(=O)COC(=O)c2c3c(nc4ccccc24)/C(=C\c2ccc4c(c2)OCO4)CCC3)cc1	183% (active)
NC(Cc1ccccc1)c1csc(Nc2cc(Oc3ccccc3)ncn2)n1 (centres undefined)	-2.31%
COC(=O)C[n+]1cccc2ccccc21	99.9% (active)
CCn1nnnc1SCC(=O)c1ccc(C)cc1C	-3.48%
Cc1cccc(N2CCC(NCc3c(C(=O)N4CCCCC4)nc4c(C)cccn34)CC2)c1	29% (active)
Cc1cccc(NC(=O)COC(=O)CCc2ccccc2)c1C	-6.48%

— PubChem BioAssay AID602123 (The Scripps Research Institute Molecular Screening Center, 2011)
